PubChem BioAssay (EPA / NIEHS)
Records with an inconclusive call do not appear. Calls of active or inactive are those of the source. The calls were made as follows, unless noted: active = hit-call score of the fitted dose curve at least 0.9, where 1 is the maximum; inconclusive = response in the unintended direction; inactive = score below 0.9.

Assays:
[1] = molecular target: Cellular tumor antigen p53 (Homo sapiens) (UniProt P04637); experiment: TOX21_p53_BLA_p4_ratio: Tox21 HCT-116 p53 Agonism Beta-lactamase Assay, Ratio, Phase 4 (AID 2283601)
Procedure, shortened: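 Signal is the blue/green (460nm/530nm) ratio of cleaved versus uncleaved CCF4-AM substrate, read after 2 h substrate loading. Cells were HCT116 carrying the p53-responsive beta-lactamase reporter, dosed 16 h at 37C, 5% CO2; CellTiter-Glo measured in parallel.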

[2] = ATG_M_32_XSP2: Attagene TRANS-FACTORIAL Multi-Species (XSP2) HepG2 Assay for M19 Transcription Factor (Internal Marker) (AID 2283826)
Procedure, shortened: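 Transfected HepG2 (multiplexed GAL4-UAS reporters), 24 h chemical exposure, 3 nM 6-alpha-fluorotestosterone + 1.5 nM norgestrel added. RNA → oligo(dT) RT → PCR → 6-FAM primer extension → HpaI cut → CE. Fitted upward vs DMSO.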

[3] = CCTE_Harrill_HTTr_Apoptosis_MCF7: CCTE's 6-hour Apoptosis Assessment for the High-Throughput Transcriptomics (HTTr) Platform, in MCF-7 cells cultured in DMEM + 10% fetal bovine serum, Harrill Lab (AID 2284011; active = hit-call score of the fitted dose curve at least 0.9, where 1 is the maximum; inactive = score below 0.9)
Procedure, shortened: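 MCF-7 (DMEM + 10% FBS), 384-well; 8-pt dilution series, 6 h chemical exposure; caspase-3/7 activation via CellEvent Caspase 3/7 Green, HCI; bidirectional fit vs DMSO.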

[4] = CCTE_Mundy_HCI_Cortical_Synap_Neur_Matur_BPCount: CCTE's Synaptogenesis and Neurite Maturation Assay in rat cortical cells for Branch Point Count, Mundy Lab (AID 2284211; active = hit-call score of the fitted dose curve at least 0.9, where 1 is the maximum; inactive = score below 0.9)
Procedure, shortened: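 HCI read-out of branch points from MAP2/synaptophysin/Hoechst immunofluorescence; rat cortical cultures, AraC DIV 5, dosing DIV 7, fixed DIV 12; fit in positive direction vs DMSO baseline.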

[5] = CCTE_Mundy_HCI_Cortical_NOG_NeuriteCount: CCTE's Neurite Outgrowth Assay in rat cortical cells for Neurite Count, Mundy Lab (AID 2284212; active = hit-call score of the fitted dose curve at least 0.9, where 1 is the maximum; inactive = score below 0.9;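 also: cells fixed about two days after chemical exposure began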)
Procedure, shortened: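 Rat cortical primary cells; compound added 2 h post-plating, 1/10 dilution of working solution. Anti-betaIII-tubulin/AF488 ICC; ArrayScan neurite count vs DMSO.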

[6] = CCTE_Mundy_HCI_Cortical_Synap_Neur_Matur_NeuriteCount: CCTE's Synaptogenesis and Neurite Maturation Assay in rat cortical cells for Neurite Count, Mundy Lab (AID 2284222; active = hit-call score of the fitted dose curve at least 0.9, where 1 is the maximum; inactive = score below 0.9;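 as to outcome: exposure from day 7 to day 12 in vitro with readout at day 12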)
Procedure, shortened: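 Chemical exposure runs DIV 7–12 in rat cortical cultures, glia suppressed by AraC at DIV 5; measurement is at DIV 12. Imaging-derived neurite counts are fitted against DMSO baseline.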

[7] = CCTE_Mundy_HCI_Cortical_NOG_BPCount: CCTE's Neurite Outgrowth Assay in rat cortical cells for Branch Point Count, Mundy Lab (AID 2284237; active = hit-call score of the fitted dose curve at least 0.9, where 1 is the maximum; inactive = score below 0.9;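 as to AC50: branch points counted about two days after chemical exposure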)
Procedure, shortened: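 Measured 50.33 h after dosing, this morphology endpoint uses rat primary cortical cultures labelled for betaIII-tubulin. Branch points are quantified by high-content imaging, with DMSO as negative control and baseline.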

[8] = CCTE_Mundy_HCI_Cortical_Synap_Neur_Matur_NeuronCount: CCTE's Synaptogenesis and Neurite Maturation Assay in rat cortical cells for Neuron Count, Mundy Lab (AID 2284242);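 as to AC50: hits reduce neuron count versus DMSO baseline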
Procedure, shortened: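 Neuron counts come from automated high-content imaging of Hoechst nuclei and MAP2/synaptophysin immunostaining at DIV 12, with loss of signal judged against DMSO. Cultures of rat cortical cells had glial growth arrested by AraC at DIV 5; chemical exposure began DIV 7.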

[9] = CCTE_Mundy_HCI_iCellGluta_NOG_NeuriteLength: CCTE's Neurite Outgrowth Assay in iCellGluta cells for Neurite Length, Mundy Lab (AID 2284318)
Procedure, shortened: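 Automated high-content imaging of betaIII-tubulin (Alexa Fluor-488) and Hoechst-stained cells gave neurite length, normalized to the DMSO baseline.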

[10] = CCTE_Mundy_HCI_iCellGluta_NOG_NeuronCount: CCTE's Neurite Outgrowth Assay in iCellGluta cells for Neuron Count, Mundy Lab (AID 2284340);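 also: cells fixed about 48 h after compound addition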
Procedure, shortened: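 Neuron count read by automated high-content imaging of Hoechst 33342 and betaIII-tubulin/Alexa Fluor-488 labelling in human iPSC glutamatergic neurons. Activity fitted relative to DMSO.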

[11] = UKN5_HCS_SBAD2_cell_viability: Viability Assessment in the University of Konstanz (UKN) Leist Lab Neurite Outgrowth Assay in human iPSC-derived immature Dorsal Root Ganglia Neurons (UKN5) (AID 2284056; active = hit-call score of the fitted dose curve at least 0.9, where 1 is the maximum; inactive = score below 0.9)
Procedure, shortened: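 iPSC-derived immature peripheral neurons (SBAD2) seeded on Matrigel with CHIR99021, SU5402 and DAPT, dosed 1 h later for 24 h. Viability from Hoechst H-33342 and calcein-AM live staining, high-content imaging; bidirectional fit versus DMSO.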

[12] = UKN5_HCS_SBAD2_neurite_outgrowth: University of Konstanz (UKN) Leist Lab Neurite Outgrowth Assay in human iPSC-derived immature Dorsal Root Ganglia Neurons (UKN5) (AID 2284070; active = hit-call score of the fitted dose curve at least 0.9, where 1 is the maximum; inactive = score below 0.9); settings: actives raise or lower the signal
Procedure, shortened: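 Neurite area from calcein-AM high-content images after 24 h exposure (staining included), with H-33342 for viability, fitted both directions against DMSO. Cells: thawed immature SBAD2 peripheral neurons, 100.000 cells/cm2, with CHIR99021, SU5402, DAPT; dosing 1 h after seeding.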

[13] = UKN4_HCS_LUHMES_neurite_outgrowth: University of Konstanz (UKN) Leist Lab Neurite Outgrowth Assay in human LUHMES cells (UKN4) (AID 2284206; active = hit-call score of the fitted dose curve at least 0.9, where 1 is the maximum; inactive = score below 0.9); settings: actives raise or lower the signal
Procedure, shortened: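 After 24 h compound treatment beginning shortly after replating of 2-day-differentiated LUHMES cells, calcein-AM and H-33342 live staining allowed high-content imaging of neurite area and viability. Fitted bidirectionally against DMSO.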

[14] = CCTE_Mundy_HCI_hNP1_Pro_ResponderAvgInten: CCTE's Proliferation Assay in human neuroprogenitor cells, Mundy Lab (AID 2284224);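 also: human neural progenitor cells hNP1 derived from WA09 embryonic stem cells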
Procedure, shortened: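 Proliferation was scored as BrdU labelling intensity in human neural progenitors derived from WA09 embryonic cells, measured 26.25 hours after chemical dosing. Activity was fitted relative to DMSO.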

[15] = UKN4_HCS_LUHMES_cell_viability: Viability Assessment in the University of Konstanz (UKN) Leist Lab Neurite Outgrowth Assay in human LUHMES cells (UKN4) (AID 2284232; active = hit-call score of the fitted dose curve at least 0.9, where 1 is the maximum; inactive = score below 0.9)
Procedure, shortened: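 Viability was read by high-content imaging of calcein-AM/H-33342-stained cells after 24 h toxicant exposure, staining included. Cells: human LUHMES on day 2 of dopaminergic differentiation, dosed shortly after attachment; DMSO baseline, bidirectional curve fitting.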

[16] = IUF_NPC4_neurite_area_120hr: Leibniz Research Institute for Environmental Medicine (IUF) 120-hour Neuronal Morphology Assay for Neurite Area (NPC4) (AID 2284305)
Procedure, shortened: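 Neurite area (pixels, nuclei excluded) of TUBB3-positive neurons from hNPC spheres differentiating 5 days under continuous exposure at 37 C, 5% CO2. High-content imaging; loss of signal versus DMSO control across 7 concentrations.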

[17] = CCTE_Harrill_HTTr_CellCount_MCF7: CCTE's Cell Proliferation Assessment for the High-Throughput Transcriptomics (HTTr) Platform, Harrill Lab (AID 2284012);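 also: cells exposed to compound for six hours; intended direction is loss of nuclei count meaning fewer cells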
Procedure, shortened: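 Cell count from high-content imaging of Hoechst-labeled nuclei serves as viability/growth readout. Chemicals were applied to MCF-7 cells in eight concentrations for six hours, with fitting in both directions relative to DMSO.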

[18] = IUF_NPC5_oligodendrocyte_differentiation_120hr: Leibniz Research Institute for Environmental Medicine (IUF) 120-hour Oligodendrocyte Differentiation Assay (NPC5) (AID 2284304);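 also: primary human fetal neural progenitor spheres plated to migrate and differentiate; share of O4-positive cells among Hoechst nuclei found by CNN image analysis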
Procedure, shortened: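 Oligodendrocyte differentiation was scored after 120 h as the O4-positive share of Hoechst-stained nuclei across the neurosphere migration area, using a trained convolutional neural network on high-content fluorescence images. Human fetal neural progenitor spheres were dosed from day 0, normalised to DMSO.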

[19] = IUF_NPC1_cytotoxicity_72hr: Cytotoxicity Assessment at 72 hours in the Leibniz Research Institute for Environmental Medicine (IUF) Neural Progenitor Cell Proliferation Assay (NPC1) (AID 2284332);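 also: rising LDH signal means more cytotoxicity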
Procedure, shortened: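 Cytotoxicity by LDH membrane-integrity assay on medium supernatants, fluorescence via resazurin reduction, after 3-day single exposure of primary hNPC spheres at 37C, pH 7.2-7.6 with growth factors. Fitted upward against baseline.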

Chain of Cellular tumor antigen p53 (Homo sapiens) (P04637 whole entry, looked up): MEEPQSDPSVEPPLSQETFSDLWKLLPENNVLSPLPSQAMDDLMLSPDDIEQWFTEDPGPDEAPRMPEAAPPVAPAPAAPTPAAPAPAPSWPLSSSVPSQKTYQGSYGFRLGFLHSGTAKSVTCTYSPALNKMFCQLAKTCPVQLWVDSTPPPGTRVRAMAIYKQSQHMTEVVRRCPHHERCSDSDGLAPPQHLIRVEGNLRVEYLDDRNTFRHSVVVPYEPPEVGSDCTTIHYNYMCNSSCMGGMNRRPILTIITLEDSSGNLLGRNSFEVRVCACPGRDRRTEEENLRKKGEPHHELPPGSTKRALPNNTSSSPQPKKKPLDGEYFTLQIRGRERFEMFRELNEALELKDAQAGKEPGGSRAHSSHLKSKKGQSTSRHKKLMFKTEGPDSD

CC1(C)S[C@@H]2[C@H](N)C(=O)N2[C@H]1C(=O)O
outcome [1]: inactive

CCCCCCCCCC(=O)O[C@H]1CC[C@H]2[C@@H]3CCC4=CC(=O)CC[C@@H]4[C@H]3CC[C@]12C
outcome [1]: inactive

NC(=O)OCCCc1ccccc1
outcome [1]: inactive

Nc1cc(Cl)ccc1O
AC50 [1]: 54.8 µM (active)

S=C=NCc1ccccc1
outcome [1]: inactive

CCCCCCCCCCCCc1ccc(O)cc1
outcome [2]: inactive

ClC(Cl)C(Cl)Cl
outcome [1]: inactive

O=C(Oc1ccccc1)c1ccc(O)cc1
outcome [2]: inactive

O=C(c1ccc(O)cc1)c1ccc(O)cc1O
outcome [2]: inactive

O=C1Nc2ccc(Cl)cc2C(c2ccccc2Cl)=NC1O (configuration not stated)
outcome [1]: inactive

N#Cc1ccc(C2CCCc3cncn32)cc1 (configuration not stated)
outcome [2]: inactive

CCN(CC)CCc1c[nH]c2ccccc12
outcome [1]: inactive

CCN(Cc1ccc(Cl)nc1)/C(=C/[N+](=O)[O-])NC
outcome [1]: inactive

C(=C(c1ccccc1)c1ccccc1)c1ccccc1
outcome [2]: inactive

CC(C)(c1cc(Br)c(O)c(Br)c1)c1cc(Br)c(O)c(Br)c1
outcome [2]: inactive

c1ccc(B(c2ccccc2)c2ccccc2)cc1
outcome [2]: inactive

CCCOC(=O)c1ccc(O)cc1
outcome [2]: inactive

CCCCCCCCCC(=O)O[C@H]1CC[C@H]2[C@@H]3CCC4=CC(=O)CC[C@]4(C)[C@H]3CC[C@]12C
outcome [1]: inactive

Cc1ccc2cc3c(ccc4ccccc43)c3c2c1CC3
outcome [3]: inactive

CC(C)(C)NC(=O)[C@H]1CC[C@H]2[C@@H]3CC[C@H]4NC(=O)C=C[C@]4(C)[C@H]3CC[C@]12C
outcome [2]: inactive

C[C@]12CC[C@H]3[C@@H](CCC4=CC(=O)CC[C@@]43C)[C@@H]1CC[C@@H]2O
outcome [1]: inactive

CCCCCCCCCCCCN
outcome [2]: inactive

CCCCC(CC)COC(=O)c1ccc(O)cc1 (configuration not stated)
outcome [2]: inactive

CN(CCO)CCO
outcome [1]: inactive

Oc1ccccc1Cc1ccccc1O
outcome [2]: inactive

CCCN1CCC[C@@H]2Cc3[nH]ncc3C[C@H]21
outcome [1]: inactive

CCN(Cc1c(F)cccc1Cl)c1c([N+](=O)[O-])cc(C(F)(F)F)cc1[N+](=O)[O-]
outcome [2]: inactive

Oc1ccc2cc(SSc3ccc4cc(O)ccc4c3)ccc2c1
outcome [2]: inactive

COc1ccc2[nH]cc(CCN(C(C)C)C(C)C)c2c1
outcome [1]: inactive

O=C(O)CCCCCCNC1c2ccccc2CCc2ccccc21
outcome [1]: inactive

C#CCN(C)[C@H](C)Cc1ccccc1
outcome [4]: inactive
outcome [5]: inactive
outcome [6]: inactive
outcome [7]: inactive
outcome [8]: inactive
outcome [9]: inactive
outcome [10]: inactive

C[n+]1ccc(-c2cc[n+](C)cc2)cc1
outcome [11]: inactive
AC50 [12]: 202 µM (active)
AC50 [13]: 189 µM (active)
AC50 [4]: 0.947 µM (active)
AC50 [5]: 29.6 µM (active)
AC50 [6]: 1.21 µM (active)
AC50 [14]: 85.1 µM (active)
outcome [15]: inactive
AC50 [7]: 50 µM (active)
AC50 [8]: 0.763 µM (active)
outcome [16]: inactive

CCCCOC(=O)N(C)SN(C)C(=O)Oc1cccc2c1OC(C)(C)C2
outcome [3]: inactive
outcome [17]: inactive

CC(=O)[O-].CC(=O)[O-].O.O.O.[Pb+2]
AC50 [11]: 17.7 µM (active)
outcome [12]: inactive
outcome [13]: inactive
outcome [15]: inactive

O=C(O)CNCP(=O)(O)O
outcome [14]: inactive

COP(=S)(Oc1cc(Cl)c(Br)cc1Cl)c1ccccc1 (configuration not stated)
outcome [3]: inactive
outcome [17]: inactive

[Cl-].[Cl-].[Cl-].[Pr+3]
outcome [3]: inactive

COP(=S)(OC)SCC(=O)N(C)C=O
outcome [3]: inactive
outcome [17]: inactive

Cc1cc(N)ccc1N
outcome [3]: inactive
outcome [17]: inactive

CCOP(=O)(OCC)SCSCC
outcome [4]: inactive
AC50 [5]: 78.6 µM (active)
outcome [6]: inactive
outcome [14]: inactive
AC50 [7]: 84.1 µM (active)
outcome [18]: inactive
outcome [16]: inactive
AC50 [9]: 49.8 µM (active)
outcome [19]: inactive
outcome [10]: inactive
